Bioassay records (PubChem)
An excerpt weighted towards active compounds, which were near 1.8% of everything screened.
TLR4 MyD88 comp – TLR4-MyD88 interaction inhibition in cells; actives 0.18% (n = 200,000); O00206+Q99836; HeLa CL3-4 TLR4/MyD88 BLA complementation, FRET ratio; inhibition, % at 8.4 µM; in the data active means inhibition above about 25%;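 further: 0% = vehicle and 100% = reference inhibitor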
Bim-Mcl-1 – inhibitors of Bim-Mcl-1 interaction, human | actives 0.1% (n = 190,000) | Bead-based flow cytometry, Bim peptide-Mcl-1 binding | Q07820 | inhibition, % at 10 µM | AID 1009; in the data active means inhibition above about 40%;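 further: 0% = no compound tracer wells and 100% = peptide blocker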
Mcl1-Noxa inh – Mcl-1/Noxa interaction inhibition; Q07820; TR-FRET Mcl-1/Noxa peptide binding, 2 h; inhibition, % at 21.7 µM; actives 1.5% (n = 220,000);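 active means compounds that cut the protein-peptide binding signal by more than 50% relative to plate controls in a single-dose test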;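 further: His-tagged Mcl-1 with rhodamine Noxa BH3 peptide and terbium anti-His antibody; 0% = Mcl-1 plus Noxa peptide wells and 100% = peptide-only wells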
TLR9-MyD88 inh – inhibitors of human TLR9-MyD88 binding; inhibition, % at 4.98 µM; AID 504734; Q9NR96+Q99836; CHO BLA complementation TLR9-MyD88, CCF4 FRET ratio; actives 0.21% (n = 340,000);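 active means inhibition above the mean over all tested compounds plus 3 SD, cut at about 21% in these data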;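 further: 0% = DMSO only wells and 100% = clavulanate BLA inhibitor control wells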
NOD2 RIPK2 PPI – blocks binding of human NOD2 to RIPK2 | actives 0.38% (n = 360,000) | O43353 | CHO BLA complementation NOD2-RIPK2, CCF4 ratio | inhibition, % at 4.98 µM; in the data active means inhibition above about 21%;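 further: 0% = vehicle only and 100% = reference blocker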
Mcl1 Bid PPI – disrupts binding of human Mcl-1 to Bid peptide | AID 1021 | inhibition, % at 21.7 µM | TR-FRET Mcl-1/Bid-Dy647 peptide binding, 1536-well | actives 0.97% (n = 220,000);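 active means compounds that cut the binding signal by more than half at the single screening dose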;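 further: His-tagged Mcl-1 with europium anti-His antibody binding Bid BH3 peptide; 0% = Mcl-1 plus peptide wells and 100% = peptide-only wells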
TLR9-MyD88 cf – TLR9-MyD88 interaction inhibition, confirmation | shares compounds with TLR9-MyD88 inh | CHO TLR9/MyD88 BLA complementation, CCF4 FRET ratio | inhibition, % at 4.98 µM | actives 51% (n = 680);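 active means mean inhibition across three repeats above about 21% taken from the earlier screen, limit read from the data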;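 further: blue over green emission ratio reports constitutive TLR9 MyD88 association via BLA complementation; 0% = DMSO vehicle wells and 100% = clavulanate BLA inhibitor wells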
BLA counter-1 – non-selective beta-lactamase inhibitors in TLR9-MyD88 counter-screen; actives 7% (n = 680); CHO-BLA cells, CCF4 FRET ratio, BLA reporter; inhibition, % at 4.98 µM; shares compounds with TLR9-MyD88 inh;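 active means mean inhibition above a 50% cutoff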;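 further: counterscreen of TLR9-MyD88 hits on CMV-driven BLA in CHO-K1 cells; 0% = DMSO alone and 100% = clavulanate blocking BLA; higher means less blue over green ratio so more BLA blockade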
TLR9 CHO cytotox – counter-screen for TLR9-MyD88 inhibitors: cytotoxicity in CHO cells; actives 39% (n = 680); inhibition, % at 4.98 µM; shares compounds with TLR9-MyD88 inh; luminescence; in the data active means inhibition above about 11%
NOD2 RIPK2 conf – confirmation of human NOD2-RIPK2 interaction inhibitors | shares compounds with NOD2 RIPK2 PPI | CHO cells, NOD2-RIPK2 BLA complementation, CCF4 FRET | inhibition, % at 4.98 µM | actives 70% (n = 1,200) | AID 624370;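 active means mean inhibition across replicates above a set limit taken from the earlier primary screen, cut at about 21% in these data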;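 further: 0% = DMSO-only wells and the high end = clavulanate BLA-blocked wells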
BLA counter-2 – counter-screen for NOD2-RIPK2 interaction inhibitors: BLA reporter | shares compounds with NOD2 RIPK2 PPI | CHO BLA reporter, CCF4 FRET ratio, counterscreen | actives 57% (n = 1,200) | AID 624371 | inhibition, % at 4.98 µM;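 active means mean inhibition above the low-control mean inhibition plus three low-control SD, cut at about 11% in these data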;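 further: 0% = DMSO only wells and 100% = clavulanate high control wells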
Starred values were filed as active, the others as inactive; . = no result given.

SMILES	TLR4 MyD88 comp	Bim-Mcl-1	Mcl1-Noxa inh	TLR9-MyD88 inh	NOD2 RIPK2 PPI	Mcl1 Bid PPI	TLR9-MyD88 cf	BLA counter-1	TLR9 CHO cytotox	NOD2 RIPK2 conf	BLA counter-2
Nc1cccc2c1C(=O)N(Cc1cccc(Cl)c1)C2=O	20	-1	6	21*	35*	11	17	20	4	32*	45*
N#CC(C#N)=C1C=CC=CN1/C(=C\c1ccco1)C(=O)c1ccccc1	-5	-3	12	23*	80*	-34	29*	9	98*	93*	17*
CCCCCCSc1ccc(-c2nc3cnccn3c2NCCCC)cc1	.	.	.	23*	24*	.	48*	50*	-7	68*	77*
CCc1ccc(Nc2n[n+](-c3ccccc3)c(-c3c(Cl)cccc3Cl)s2)cc1	.	.	.	80*	68*	.	43*	45	29*	75*	63*
C=CCn1c(Sc2ncc([N+](=O)[O-])s2)n[nH]c1=O	.	.	3	32*	63*	-30	44*	-2	99*	77*	15*
CC(C)(C)OC(=O)N1CCCC(C(=O)Nc2ccc(C(=O)N3CCOCC3)cc2)C1 (stereo not drawn)	.	.	.	-7	-13	.	.	.	.	.	.
COc1ccc(/C=C/c2nc3cc(-c4ccccc4)ccc3o2)cc1O	-6	-2	16	21*	23*	-2	5	9	11*	20	27*
CCC(=O)Nc1ccc(C(=O)Cn2ncc(Cl)c(Cl)c2=O)cc1	.	.	45	21*	22*	-15	16	2	37*	34*	9
Cc1ccc(C(c2c(O)nc3n(c2=O)CCS3)c2c(O)nc3n(c2=O)CCS3)cc1	-14	-4	30	3	-3	-52	.	.	.	.	.
O=C(Nc1ccc(OC(F)F)cc1)c1cc(S(=O)(=O)N2CCOCC2)ccc1F	.	.	.	-10	-9	.	.	.	.	.	.
COc1cccc(COC(=O)Cc2ccc(S(=O)(=O)N3CCOCC3)s2)c1OC	.	.	.	-1	8	.	.	.	.	.	.
Cc1cc2c(SCC(=O)NCC3CCCO3)ncnc2s1 (stereo not drawn)	.	.	.	0	-2	.	.	.	.	.	.
COc1ccc(CC2=CC(=O)c3ccccc3C2=O)cc1	.	.	.	24*	63*	.	8	-8	84*	48*	-9
O=C(Nc1ccccc1)c1nnsc1S(=O)c1ccc(Cl)cc1 (stereo not drawn)	23	-4	39	23*	33*	-10	37*	7	97*	78*	25*
COc1ccc(OCC(=O)Nc2ccc(N3CCCCC3)cc2)cc1	-1	0	20	2	0	-45	.	.	.	.	.
Nc1c(C(=O)N2CCCC2)sc2nc(-c3ccccc3)ccc12	.	.	34	30*	34*	-14	32*	30	5	52*	61*
O=C(Cn1cnc2ccccc2c1=O)Nc1ccc(S(=O)(=O)N2CCOCC2)cc1	7	-2	11	-8	-4	-17	.	.	.	.	.
CCc1ccc(N(C(=O)c2snc(C(N)=O)c2N)C(C(=O)NC2CCCC2)c2ccncc2)cc1 (stereo not drawn)	.	.	.	-9	2	.	.	.	.	.	.
CCCCCOc1ccc(C(=O)NCCC(=O)NCCCC(=O)OCC)cc1	.	.	1	11	-6	-9	.	.	.	.	.
CCCCC(=O)OCC(=O)Nc1ccc(C)c(F)c1	-5	-5	6	-5	-6	-11	.	.	.	.	.
Cc1ccccc1-n1c(C)cc(/C=N/Nc2ccc([N+](=O)[O-])cn2)c1C	24	0	11	37*	28*	-40	21*	25	10*	38*	40*
NC(=O)c1ccsc1NC(=O)CSc1nncs1	.	.	.	-1	8	.	.	.	.	.	.
Cc1ccn2c(=O)nc(SCC(=O)NCCc3ccccc3)nc2c1	.	.	.	-4	8	.	.	.	.	.	.
Cc1nnc(Sc2cc(NCCCO)c([N+](=O)[O-])c3nonc23)s1	15	-3	79*	36*	41*	-79	64*	4	99*	60*	18*
CCN(CC)c1ccc(C=NNc2ccc([N+](=O)[O-])cn2)cc1	.	.	.	22*	14	.	38*	39	3	.	.
SMILES	TLR4 MyD88 comp	Bim-Mcl-1	Mcl1-Noxa inh	TLR9-MyD88 inh	NOD2 RIPK2 PPI	Mcl1 Bid PPI	TLR9-MyD88 cf	BLA counter-1	TLR9 CHO cytotox	NOD2 RIPK2 conf	BLA counter-2
Cc1cc(C)c(S(=O)(=O)N2CCN(S(=O)(=O)N3CCOCC3)CC2)c(C)c1	.	.	.	-7	2	.	.	.	.	.	.
O=S(=O)(/C=C/C=C/S(=O)(=O)c1ccccc1)c1ccccc1	.	.	.	26*	87*	.	27*	21	98*	77*	38*
CCS(=O)(=O)c1ncc(Cl)c(C(=O)Nc2ccc(S(=O)(=O)N(C)c3ccccc3)cc2)n1	.	.	.	55*	99*	.	54*	50*	100*	96*	54*
CN(C)c1ccc(/C=C/c2nc3ccccc3c(=O)n2CCO)cc1	.	.	.	45*	35*	.	3	5	6	20	28*
CCCC(=O)OCCNc1cc(Sc2nccn2C)c2nonc2c1[N+](=O)[O-]	24	-5	21	53*	71*	-56	71*	16	97*	92*	47*
CCCNc1ncnc2c1cnn2C1CCCCO1 (stereo not drawn)	.	.	.	-8	-1	.	.	.	.	.	.
Nc1ccc2c3c(cccc13)-c1ccccc1-2	.	.	.	62*	67*	.	58*	54*	2	74*	81*
O=C(NCC(c1cccnc1)N1CCN(c2ccc(F)cc2)CC1)c1ccc(F)cc1 (stereo not drawn)	15	-3	.	8	14	-14	.	.	.	.	.
CCOC1=C2[C@@H](CN(S(=O)(=O)c3ccc(C)cc3)[C@H]2c2cccc3ccccc23)[C@H]2C(=O)N(C3CCCCC3)C(=O)[C@H]2C1	.	.	.	.	0	.	.	.	.	.	.
O=C(c1ccco1)N1CCN(C(=O)c2ccco2)CC1	.	.	.	.	9	.	.	.	.	.	.
Cn1c(=O)c2c(nc(N3CCOCC3)n2C/C=C/c2ccccc2)n(C)c1=O	.	.	-3	.	-7	6	.	.	.	.	.
COc1cccc(NC(=O)CS(=O)(=O)Cc2nc(-c3ccc(C)cc3)oc2C)c1	.	.	.	8	1	.	.	.	.	.	.
